Experimental data reported in PubChem BioAssay AID720518 (National Center for Advancing Translational Sciences (NCATS), 2013).
Records with an inconclusive call do not appear. Entries that show only a call come without a potency. The source made the active and inactive calls. Calls come from the whole dose curve.

Test: qHTS for Inhibitors of Cell Surface uPA Generation: Wild-type Protective Antigen (WT-PrAg) Counterscreen for Cherry-picked Compounds

| Compound | Potency |
| --- | --- |
| Cc1[nH]c2ccccc2c1C(=O)COC(=O)c1cccc(S(=O)(=O)N2CCCCC2)c1 | inactive |
| O=C(CN1CCOC1=O)N1CCCC(Nc2ccc(F)c(F)c2)C1 (configuration not stated) | inactive |
| C#CCOCCOCCOCCNc1nc(N2CCOCC2)nc(N2CCN(C(=O)[C@H](CCC(=O)O)n3cc([C@@H](N)CCCCN)nn3)CC2)n1 | inactive |
| O=C(COC(=O)c1ccc2ncsc2c1)NCc1cccc(Cl)c1 | inactive |
| Cc1noc(C)c1COc1ccc(C(=O)N2CCN(S(=O)(=O)c3ccc(Cl)cc3)CC2)cc1 | inactive |
| CC(=O)c1ccc(N2CCN(C(=S)NCc3ccco3)CC2)cc1 | inactive |
| O=C(Cc1n[nH]c(=O)c2ccccc12)Nc1cccc(S(=O)(=O)N2CCCCCC2)c1 | inactive |
| CCC1(C)NC(=O)N(CC(=O)Nc2sc3c(c2C(N)=O)CCC3)C1=O (configuration not stated) | inactive |
| O=C1c2ccccc2[C@@H]2C[C@H](NC34CC5CC(CC(C5)C3)C4)[C@@H](O)CCN12 | inactive |
| COc1ccc(C(=O)NCC(=O)N/N=C/c2c(C)[nH]c3ccccc23)cc1 | inactive |
| CS(=O)(=O)Nc1cccc(C2=NN(S(=O)(=O)c3ccccc3)C(c3ccco3)C2)c1 (configuration not stated) | inactive |
| Cc1ccnc(NS(=O)(=O)c2ccc(NC(=O)C3C4C=CC(C4)C3C(=O)O)cc2)n1 (configuration not stated) | inactive |
| CC(C)(C)OC(=O)C[C@@H]1C/C=C\C[C@@H](CC(=O)N(CCO)Cc2ccccc2)C(=O)N[C@H](Cc2c[nH]c3ccccc23)COC1=O | inactive |
| CCOC(=O)C1(CCOc2ccccc2)CCN(Cc2ccc(O)c(OC)c2)CC1 | inactive |
| Cc1cc(C)n2c(SCC#N)nnc2n1 | inactive |
| COCCN(C(=O)c1ccccc1OC)c1nnc(C)s1 | inactive |
| CCN(C(=O)CSc1ncnc2sccc12)c1c(N)n(Cc2ccccc2)c(=O)[nH]c1=O | inactive |
